Paper PMC12136788
Positions count from the first letter of the chain named. The full ranking holds about 5,800 sequences; the median of “enrichment r” is about 0.68, and the highest 2% start at about 11. The full list was thinned out, with the highest values kept by preference.

T1: UNK ZnF1-6 (called full-length) (human, UniProt Q9C0B0 30-357)
T1 sequence: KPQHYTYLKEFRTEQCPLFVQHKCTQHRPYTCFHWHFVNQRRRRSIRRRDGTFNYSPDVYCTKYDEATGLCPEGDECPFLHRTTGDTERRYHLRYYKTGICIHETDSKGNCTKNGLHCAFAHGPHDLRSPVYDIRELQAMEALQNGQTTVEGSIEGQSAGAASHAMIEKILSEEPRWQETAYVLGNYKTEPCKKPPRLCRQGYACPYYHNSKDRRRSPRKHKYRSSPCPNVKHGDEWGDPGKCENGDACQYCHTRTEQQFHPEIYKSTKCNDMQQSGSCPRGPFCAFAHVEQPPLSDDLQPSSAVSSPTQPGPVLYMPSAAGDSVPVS

B1: chr16:70160055:70160156:+|3pUTR|ENSG00000090857|msi1|total|mutant (ssRNA)
RNA: GGGAGUUCUACAGUCCGACGAUCUUGUGCUCACCACGAAGGAUGGUCUCUGCCUUCUCUUGUCGGUGUAUGCCAUCUGAACCCCGGAACACAAAGUAUAUUGGCCUCAAACGGAGACCCAGGGUUGCCAGUUUUCCGUGGGCCCAACAGAGGAUUGAGCAUCA
B2: chr12:68660398:68660499:+|3pUTR|ENSG00000127314|msi1|FALSE|unique (ssRNA)
RNA: GGGAGUUCUACAGUCCGACGAUCUUGAGGUGGCCAAAUGUAAACUAAAAGCCUUAAUUAAAGUGGUGCAAUUUUGUAUAACUUAGCAUCAGUAGUUCAAUAAAUUUGGAUUGCCAUGCAAGGGCUUGCAUUAUAAUUACUUGCCAACAGAGGAUUGAGCAUCA
B3: chr4:186588032:186588133:-|3pUTR|ENSG00000083857|msi1|FALSE|unique (ssRNA)
RNA: GGGAGUUCUACAGUCCGACGAUCUUUUUUUACUAUAACCAGGGUUUCAUUCUGUCUUUUUCCACUGAAGUGUGACAUUUUGUUAGUACAUUUCAGUGUAGUCAUUCAUUUCUAGCUGUACAUAGGAUGAAGGAGAGAUCAGAUCAACAGAGGAUUGAGCAUCA
B4: chr1:225496770:225496921:-|3pUTR|ENSG00000154380|msi1|FALSE|unique (ssRNA)
RNA: GGGAGUUCUACAGUCCGACGAUCUUUUUUAAUUGCAGACAGUAAUGCAUGUCACACUAAUAUGUAGUGGCCUUUUCAAGGCCUAGUCCCAGGGAAAACAUUUUGUAGAGUAUAGGGGAGUGGGAGGAAGGGGAGGAAUAAUUUCAACAGAGGAUUGAGCAUCA
B5: chr13:45969211:45969312:-|CDS|ENSG00000123200|unk|FALSE|unique (ssRNA)
RNA: GGGAGUUCUACAGUCCGACGAUCGUCCCUGACCGUACAGAGGUGACAGAAGCAGAGCAUACUGCCACCGCCACGACUCCUGGUAGUACCCCUUCUCCUCUAUCUUCUCUUCUUCCUCCUCCACCGCCUGUGGCUACUGCCACUCAACAGAGGAUUGAGCAUCA
B6: ENSG00000107863:be:win_5851|CDS_3pUTR|ENSG00000107863|bound_else_gene|NA|bound_elsewhere_windowed (ssRNA)
RNA: GGGAGUUCUACAGUCCGACGAUCAAAGCAGAGUUUCAUCCCUGUCUUUAAACUGGGGGUAUGUCCACUCUAGCAAGUAAAAAAACUACUGUUACACGUUCCAGUAACUCUGUCAAUAUUUUCUUGUAUCAGAAUUGUUAUUAUCAACAGAGGAUUGAGCAUCA
B7: ENSG00000198589:be:win_7901|CDS|ENSG00000198589|bound_else_gene|NA|bound_elsewhere_windowed (ssRNA)
RNA: GGGAGUUCUACAGUCCGACGAUCCUCGUUCUGAGUCAUAUAUUGGGGGAAAUUGCUACAUUCUCUCAGGGUCACGUGAUGCAACUCUUUUGCUGUGGUAUUGGAAUGGAAAAUGCAGUGGGAUUGGAGAUAACCCAGGCAGUGCAACAGAGGAUUGAGCAUCA
B8: chr13:106491723:106491923:-|3pUTR|ENSG00000125266|msi1|total|mutant (ssRNA)
RNA: GGGAGUUCUACAGUCCGACGAUCCAGACUCAGCUGCUAUACUUAUCACAUUUUAUUAAACACAGGGAAAGCAUUCCGGAGAACCGCAGAGAGCCAAAUCUGACCUAAAAGUUGAAAAGCCAAAGGUCAAACAGGCUGUAAUUCCAACAGAGGAUUGAGCAUCA
B9: chr1:178849534:178851128:-|three_prime_utr|ENSG00000116194|control|control|control (ssRNA)
RNA: GGGAGUUCUACAGUCCGACGAUCCUACACAGAAAGUUUUUAAAAUGAAUUUUACCGUAACUAUAAAAGGGAACCUAUAAAUGUAGUUUCAUCUGUCGUCAAUUACUGCAGAAAAUUAUGUGUAUCCACAACCUAGUUAUUUUACAACAGAGGAUUGAGCAUCA
B10: chr10:17315694:17315795:-|3pUTR|ENSG00000148488|unk|FALSE|unique (ssRNA)
RNA: GGGAGUUCUACAGUCCGACGAUCCUUCUUCCUCCCUGUCCAUCCCACCCUCGUCCCCAGAAAAUUCCUAAUCUGUUUUUCUAUAGACAUUUACAUUUUUACACUAUAGACUGUUUACAUUUUUUAGAAUUUUAUAUAAAUGGACAACAGAGGAUUGAGCAUCA
B11: chr1:93361585:93361687:+|3pUTR|ENSG00000117505|unk|FALSE|unique (ssRNA)
RNA: GGGAGUUCUACAGUCCGACGAUCUUUAACUUGUAGUUAUAGUUUACUUAUUGUUUUUAGAAUUACUUUUACAUUUUCCCAACUAGAUGGCCUAGAGUCCAACAUUACCUUUUGAGAUGACAUUAUUGUCUCCAUAAUUGAGUGCAACAGAGGAUUGAGCAUCA
B12: chr15:52550141:52550321:-|3pUTR|ENSG00000128989|msi1|FALSE|unique (ssRNA)
RNA: GGGAGUUCUACAGUCCGACGAUCAGAUGUCACUUUAGUAAAAUACCAAUUUAGUUUUACUUGUGGCUUAUCUAGUUAGAACUUAGCAGACUUUACUGGGACAAGUUUACUGCUCUUGUAGGAGCUCCUCUCACAAGUAGUUGUCAACAGAGGAUUGAGCAUCA
B13: chr1:93361585:93361687:+|3pUTR|ENSG00000117505|unk|total|mutant (ssRNA)
RNA: B11 RNA with U33C, A34C, U39C, A40C, U57C, A58C, U83C, A84C, U92C, A93C
B14: chr3:89481969:89482070:+|3pUTR|ENSG00000044524|msi1|FALSE|unique (ssRNA)
RNA: GGGAGUUCUACAGUCCGACGAUCAUAUGUGUUUACUUUAAACUUGUCUUUUCAAAAUAUUACUCAGUUUAUGUUGUACAAUGUAGAUGGCCUCUUACUAAUGUAAAAUGAUUUGUAGUGGAAACAUUUAUAUUUUUAUAAUAACAACAGAGGAUUGAGCAUCA
B15: chr1:9729969:9730061:-|3pUTR|ENSG00000171603|msi1_unk|FALSE|overlapping (ssRNA)
RNA: GGGAGUUCUACAGUCCGACGAUCGUUUUUAUUUUUUCCAAACUAGUGCAUGUAUAAAUAAUGGCAGGAUGGGGGGUACUGUGUAGAUGAUUAACUGACUUUUUAAUAUUUUGUAAAUAAAUCGGAUUCCUUGUGUCCUUUGUGCAACAGAGGAUUGAGCAUCA
B16: chr10:16593140:16593241:-|3pUTR|ENSG00000148484|unk|FALSE|unique (ssRNA)
RNA: GGGAGUUCUACAGUCCGACGAUCUUAUUUUUCUUUUCACUCUCUUUCUAAUGCUUCCCACCUUACCUUUUAGAUUCUUUUGCUAGGUGGGAGAUUGUUAUAAGGUCUUUAAACCAUUUCCAUUUGUUUCUUUAACAUUACCAACAACAGAGGAUUGAGCAUCA
B17: chr1:9729969:9730061:-|3pUTR|ENSG00000171603|msi1_unk|total|mutant (ssRNA)
RNA: B15 RNA with U43C, A44C, U83C, A84C
B18: chr2:5695263:5695412:+|3pUTR|ENSG00000176887|msi1_unk|FALSE|overlapping (ssRNA)
RNA: GGGAGUUCUACAGUCCGACGAUCUGGUGAUAUAGACCUCAGAGCUGUUAUCUUAGUUUAAAGAUUGUAUAUGUACUGUACUAUAGUAGGACUUUAUGUAUCUCAUACGCUGUGAUGUGGAUGGGGCCCCAGAUGGAAGGUUUGCAACAGAGGAUUGAGCAUCA
B19: chr11:119045269:119045370:-|3pUTR|ENSG00000149428|msi1|FALSE|unique (ssRNA)
RNA: GGGAGUUCUACAGUCCGACGAUCUGUGGUUAAAAAUGGAAACUGUUCUCCUCCCCAGCCCCACUCCCUGUUCCCUACCCAUAUAGGCCCUAAAUUUGGGAAAAAUCACUAUUAAUUUCUGAAUCCUUUGCCUGUGGGUAGGAACAACAGAGGAUUGAGCAUCA
B20: chr14:53039561:53039662:-|3pUTR|ENSG00000100523|unk|total|mutant (ssRNA)
RNA: GGGAGUUCUACAGUCCGACGAUCUCAAACUAUAUUUUUGUUACAGCAAACUACAUUCCAUUUGCCUUUAAAUGCUUGCAUUUCCGUUAUUGUACUGGCUACCUGUUUUUGUCUGCCCAGCAUCCUGUUUCCCCUCCUUUUGGACAACAGAGGAUUGAGCAUCA
B21: chr1:162523450:162523604:+|3pUTR|ENSG00000152332|msi1|FALSE|unique (ssRNA)
RNA: GGGAGUUCUACAGUCCGACGAUCAGACUAAGUUGUGCCAGAUGUAAAUCAACCCCUCUUUUAGUUUACUUUAGACUUUGUAUUAGCUCAUCUUUUUUGUAGUAAAUCUAUAGUUUUAAGGUUUCUCAAGAUGUGGCUCUACCUCAACAGAGGAUUGAGCAUCA
B22: chr1:180885316:180885399:+|3pUTR|ENSG00000143324|msi1_unk|FALSE|overlapping (ssRNA)
RNA: GGGAGUUCUACAGUCCGACGAUCUUGGCAGCCAUUUCUCCCAGCAGUUUUAAAGGAUGAACAUUGGAUUUCAUGCCAUCCCAUAGAAAACCUGUUUUAAAAUUUUAGGGAUCUUUACUUGGUCAUACAUGAAAAGUACACUGCCAACAGAGGAUUGAGCAUCA

target: T1, UNK ZnF1-6 (called full-length); assay: nsRBNS (natural sequence RNA bind-n-seq); RBNS binding buffer (assumed for nsRBNS): 25 mM Tris pH 7.5, 150 mM KCl, 3 mM MgCl2, 0.01% Triton X-100, 500 ug/ml BSA, 20 U/ml SUPERase-In, 4 C; UNK is unkempt and MSI1 is Musashi-1; names of the RNAs are library labels; protein concentration not given here; high values mean tight binding

In order of rising binding signal:
1. B6  0.426 enrichment R
2. B20  0.468 enrichment R
3. B1  0.469 enrichment R
4. B19  0.528 enrichment R
5. B2  0.685 enrichment R
6. B7  0.728 enrichment R
7. B8  1.05 enrichment R
8. B3  1.31 enrichment R
9. B18  1.36 enrichment R
10. B17  1.54 enrichment R
11. B14  1.68 enrichment R
12. B5  1.84 enrichment R
13. B22  1.91 enrichment R
14. B12  2.25 enrichment R
15. B9  2.6 enrichment R
16. B16  4.14 enrichment R
17. B13  4.48 enrichment R
18. B4  7.59 enrichment R
19. B15  22 enrichment R
20. B10  25.2 enrichment R
21. B21  58.2 enrichment R
22. B11  152 enrichment R
